Experiment: MRP1 drug-resistance reversers in H69AR cells – cell-based, doxorubicin co-treatment, pilot screen (AID 601)
Settings: H69AR cells, CellTiter-Glo, 72 h; compound alone cytotoxicity; at 10 µM
With `CN=C1CC(C)(C)CC(=O)/C1=C(/O)CCC(=O)NC` the viability was 102%. Molecule `CC(C)(C)NC(=O)Cn1nnc(-c2cccs2)n1` has a viability of 92.2%. Work on `Nc1nnc(SCC(=O)N2CCc3ccccc32)n1-c1ccccc1` yielded a viability of 101%. Molecule `O=C(CSc1ncnc2c1oc1ccccc12)Nc1ccccc1F` has a viability of 90.5%. `O=C(Nc1cccc(C(F)(F)F)c1)c1cccnc1N1CCCC1` gave a viability of 95%. `Cc1cc(C(F)(F)F)nn1Cc1ccc(C(=O)NCc2ccco2)o1` gave a viability of 89.9%. With `O=C(C1CCCN(S(=O)(=O)c2cccnc2)C1)N1CCN(c2ccccn2)CC1` (centres undefined) the viability was 98.7%. In the case of `O=C(CCn1c(=S)[nH]c2cc3c(cc2c1=O)OCO3)N1CCN(C2CCCCC2)CC1`, the viability is reported as 90%. `CC(C)CC(=O)CN1C(=O)C2(OCCO2)c2ccccc21` gave a viability of 89.6%. Work on `CNC(=O)CN(C#N)c1nc(N(C)C)nc(N(C)C)n1` yielded a viability of 92.8%. In the case of `O=C(Oc1ccc2c(c1)CCC2)N1CCOCC1`, the viability is reported as 95.6%. `CCCn1c(N2CCN(CC(=O)Nc3ccc4c(c3)OCCO4)CC2)nc2ccccc21` showed a viability of 88.9%. `COCc1ccccc1Cn1cnc2c1c(=O)n(C)c(=O)n2C` showed a viability of 101%. With `O=C(Nc1ccc(N2CCOCC2)cc1)c1cc2ccccc2o1` the viability was 85.7%. With `COc1ccc(N2C(=O)CC(NC3CC3)C2=O)cc1` (centres undefined) the viability was 91.2%. `COc1cccc(C(=O)NCc2nnc(SCC(=O)Nc3nccs3)n2-c2ccccc2)c1` gave a viability of 97.9%. Molecule `COCCCN1C(=O)C(O)=C(C(=O)c2ccco2)C1c1ccc(Br)cc1` (centres undefined) has a viability of 97.6%. Work on `Cc1cccc(N2C(=O)CC(N3CCN(Cc4ccc(Cl)cc4)CC3)C2=O)c1` (centres undefined) yielded a viability of 99.2%. `CS(=O)(=O)N(CC(=O)Nc1ccc2c(c1)OCCO2)Cc1ccccc1` showed a viability of 99.5%.
